Experimental data from PubChem BioAssay AID588405 (Sanford-Burnham Center for Chemical Genomics, 2011).
“And” between values parts separate entries of the source, which are not always exact repeats. Identical values can stand only once. In all, about 360,000 compounds went through this assay and about 6,200 (1.7%) were called active. This is one part of a sample in which actives are shown more often than they occur.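 The calls were made as follows: active = inhibition of at least 50% at 20 µM; inactive = the rest.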

Assay: inhibition of PEG-3 promoter activity – cell-based, HeLa, luciferase luminescence, primary screen (AID 588405)
Conditions: HeLa PEG-Prom luciferase reporter, overnight, at 20 µM, stronger effect = higher value
With CC(=O)OC1C2(CC3N4C(=O)C5(CO)SSC4(CC31O)C(=O)N5C)OC(C)C(C)(C)C2=O (stereo not given) the inhibition was 99.3% (active). For COC(=O)C1=C(c2ccc3ccccc3c2)C[C@@H]2CC[C@H]1N2C(=O)NCCO, the inhibition was -5.4% (inactive). For CC1(C)Cc2c(C#N)c(N3CCNCC3)nc(-c3ccco3)c2CS1, the inhibition was 78.3% (active). In the case of O=[N+]([O-])c1ccc(C2C3C(c4ccccc4)=NC4(CCCCC4)N32)cc1 (stereo not given), the inhibition was 23.4% (inactive). For COc1ccc(NC(=O)N2Cc3ccccc3-n3nncc3C2)cc1, the inhibition was 7.2% (inactive). With CC(CC(C#N)(c1ccccc1)c1ccccc1)N1CCCCC1 (stereo not given) the inhibition was -0.65% (inactive). In the case of O=C1NC(=O)N(CCc2ccc(F)cc2)C(=O)/C1=C/C=C/c1ccccc1, the inhibition was 90.6% (active). In the case of CCCCCn1c(=O)c(C(=O)NCc2ccccn2)c(O)c2ccccc21, the inhibition was 15.5% (inactive). With CC1=C(C(=O)Nc2ccccc2)S(=O)(=O)CCO1 the inhibition was 9.24% (inactive). In the case of CC(C)CN1Cc2cc(N3CCCCC3)ccc2-n2nncc2C1, the inhibition was -1.02% (inactive). For Cc1cc(OCc2cc(C(=O)O)oc2C)c2c3c(c(=O)oc2c1)CCCC3, the inhibition was 0.36% (inactive). With CCN1CCN(Cc2cc(OC)c3c(c2)OCO3)CC1 the inhibition was 14.7% (inactive). With O=C1NCN(c2ccccc2)C12CCN(C(c1cccs1)c1nnnn1C1CCCCC1)CC2 (stereo not given) the inhibition was 22% (inactive). For CCc1cccc2c(C#N)cn(CC(=O)N3CCOCC3)c12, the inhibition was 16.4% (inactive). For O=C1NC(=O)N(c2ccc(F)cc2)C(=O)/C1=C/c1ccc2c(c1)CCCN2Cc1ccccc1, the inhibition was 12.7% (inactive). In the case of Cc1ccc(Cn2nnnc2CN2CCC(n3nnc4ccccc43)CC2)cc1, the inhibition was 16.7% (inactive). For COc1ccccc1N=C1SCCCN1C, the inhibition was 4.44% (inactive). With CN(C)CC1Oc2ccccc2OC1(O)c1ccccc1 (stereo not given) the inhibition was 103% (active). With COc1ccccc1NC(=O)N1C[C@@H]2C[C@@H](C1)c1cccc(=O)n1C2 the inhibition was -1.31% (inactive). With CN1CCN(Cc2ccccc2C(F)(F)F)CC1 the inhibition was -6.7% (inactive). In the case of COc1cc(OC)cc(C2(C#N)CCN(C)CC2)c1, the inhibition was 16.1% (inactive). With CN(C)c1nc(N(C)C)nc(N(C#N)CCCl)n1 the inhibition was -5.34% (inactive). In the case of CCC(C)(O)C(=O)OC1C(=O)OC2CC3C(C)=CC(=O)C(O)C3(C)C3C4(O)OCC23C1C(C)C4O (stereo not given), the inhibition was 100% (active). With CC12CCC(O)CC1CCC1C2CCC2(C)C(C(=O)CC(O)C(F)(F)F)CCC12 (stereo not given) the inhibition was -18.9% (inactive). For CC(Cc1ccccc1)NCCC(c1ccccc1)c1ccccc1 (stereo not given), the inhibition was 69.5% (active). With CCOc1ccc(-c2cc(C)[n+](CCN(CC)CC)c(-c3ccc(OCC)cc3)c2)cc1 the inhibition was 53.3% (active). With CC1([N+](=O)[O-])COP(=O)(Nc2ccc(F)cc2)OC1 (stereo not given) the inhibition was 3.6% (inactive). In the case of O=C(NC(=S)N1C[C@H]2C[C@H](C1)c1cccc(=O)n1C2)c1ccc(F)cc1, the inhibition was 10.8% (inactive). For CN(C)C(=O)Oc1cc(OC(=O)N(C)C)cc(C(O)CNC(C)(C)C)c1 (stereo not given), the inhibition was 4.25% (inactive) and -0.27% (inactive). With CCN(CC)C(=O)c1ccc(NC(=O)c2cc(-n3cnnc3)ccc2Cl)cc1 the inhibition was 5.1% (inactive). With Cc1cc(-c2ccc(N)c(C)c2)ccc1N the inhibition was -45.4% (inactive). In the case of O=c1[nH]c2ccccc2n1C1CCN(C(c2ccccc2)c2nnnn2Cc2ccccc2)CC1 (stereo not given), the inhibition was 71% (active). For C[C@]12CCC3C(CC[C@H]4[C@H](O)[C@H](O)CC[C@]34C)C1CC[C@@H]2O (stereo not given in full), the inhibition was 0.2% (inactive). For OC1/C(=C/c2ccc(C(F)(F)F)cc2)N2CCC1CC2 (stereo not given), the inhibition was -51.4% (inactive). For CC1CC=CCC12C(=O)NC(=S)NC2=O (stereo not given), the inhibition was 4.94% (inactive). In the case of COC(=O)C1=C(c2ccc(Cl)c(C(F)(F)F)c2)C[C@@H]2CC[C@H]1N2C(=O)NC1CC1, the inhibition was -0.39% (inactive). For c1cc2c(cc1C1OCC3C(c4ccc5c(c4)OCO5)OCC13)OCO2 (stereo not given), the inhibition was -66.8% (inactive). In the case of Nc1ccc([N+](=O)[O-])cc1, the inhibition was -3.82% (inactive). With Fc1ccc(C2N3CCCN23)cc1 (stereo not given) the inhibition was 2.08% (inactive). In the case of CC(=O)c1ccc(OC(NC(=O)Cc2ccccc2)C(Cl)(Cl)Cl)cc1 (stereo not given), the inhibition was -5.19% (inactive). In the case of O=C(CSC1c2ccccc2-c2ccccc21)N/N=C/c1ccccc1, the inhibition was 28.7% (inactive). With C[C@H]1CN([C@@H](C)CO)C(=O)CCCn2nncc2CO[C@H]1CN(C)C(=O)Oc1cccc2ccccc12 the inhibition was 9.28% (inactive). For COc1cccc(C(c2nnnn2-c2ccc3c(c2)OCCO3)N2CCC3(CC2)C(=O)NCN3c2ccccc2)c1OC (stereo not given), the inhibition was 45.9% (inactive). For Cc1cc2ccccn2c1C(C[N+](=O)[O-])c1c(F)cccc1Cl (stereo not given), the inhibition was 38.7% (inactive). With O=C(OCCN1CCOCC1)C1(c2ccccc2)CCCC1 the inhibition was 6.31% (inactive). For O=C(C1CC(=O)N(C2CCCC2)C1)N1CCC2(CC1)OCCO2 (stereo not given), the inhibition was -6.37% (inactive). With CCCOC(=O)C1C2c3ccccc3C(c3ccccc32)C1C(=O)O (stereo not given) the inhibition was 12.7% (inactive). For COC(=O)[C@@H]1C(OC(=O)c2ccccc2)CC2CCC1N2C (stereo not given in full), the inhibition was -10.5% (inactive). In the case of CC(C)n1c(=O)c(C=Nc2ccc(Br)cc2)c(O)n(Cc2ccco2)c1=O, the inhibition was 8.27% (inactive). For O=P(OC1=CCCCC1)(c1ccccc1)c1ccccc1, the inhibition was 8.64% (inactive). In the case of COC1C(O)C(C)OC(OC2CCC3(C=O)C(CCC4C3CCC3(C)C(C5=CC(=O)OC5)CCC43O)C2)C1O (stereo not given), the inhibition was 105% (active). For CN1CCC(N(C)Cc2cccnc2)CC1, the inhibition was -0.72% (inactive). In the case of C=CCn1c(O)c(/C=N/N2CCOCC2)c(=O)[nH]c1=S, the inhibition was -0.23% (inactive). For CCOC(=O)c1c(C)c(C(=O)N2CCC3(CC2)OCCO3)c(C)n1CC, the inhibition was 13.1% (inactive). With O=C1C2(Cl)C3(Cl)C4(Cl)C(Cl)(Cl)C5(Cl)C3(Cl)C1(Cl)C5(Cl)C24Cl (stereo not given) the inhibition was 86.1% (active). With CCOc1ccc(CN(CCCl)CCCl)cc1C(=O)OC the inhibition was 21.9% (inactive). For COc1ccc(-n2nnnc2C(c2cccc3ccccc23)N2CCC(n3c(=O)[nH]c4ccccc43)CC2)cc1 (stereo not given), the inhibition was 50.2% (active). For N#CC1=C(N)Oc2c(c(=O)oc3ccccc23)C1c1ccccc1OC(=O)c1cccs1 (stereo not given), the inhibition was 19.6% (inactive). For C[C@]12CC[C@H](O)C[C@H]1CC[C@@H]1C2CC[C@]2(C)[C@@H](C3=CC(=O)OC3)[C@@H](O)C[C@]12O (stereo not given in full), the inhibition was 112% (active). In the case of Cc1ccc(C)c(NC2=NCCCS2)c1, the inhibition was 4.99% (inactive). With CCN1c2nc3c(C)cccn3c(=O)c2CC2(C(=O)N(C)C(=O)N(C)C2=O)C1C (stereo not given) the inhibition was 4.11% (inactive). With CCCCCCCCCCCCn1ccc(=N)cc1 the inhibition was 72.5% (active). For CNCC(O)c1cc(F)c(OCc2ccccc2)c(OCc2ccccc2)c1F (stereo not given), the inhibition was 100% (active). For COc1ccc(N=Cc2c(O)n(C)c(=O)[nH]c2=O)cc1, the inhibition was -20.6% (inactive). For O=C(O)CCn1cc(C=C2C(=O)NC(=S)NC2=O)c(-c2cccc(Br)c2)n1, the inhibition was -1.73% (inactive). With CCN1C(=O)NC(=O)C2(CCCC2)C1=O the inhibition was -7.97% (inactive). In the case of c1ccc(N2Cc3ccccc3-n3nncc3C2)nc1, the inhibition was -7.56% (inactive). In the case of CC(=CCOc1ccc2ccc(=O)oc2c1)C1=CC(=O)C(C)(C)O1, the inhibition was 62.4% (active). With CSCCC(c1nnnn1C(C)(C)C)N1CCC(n2c(=O)[nH]c3ccccc32)CC1 (stereo not given) the inhibition was 17.6% (inactive). In the case of CC1C(=O)OC2CCN3CC=C(COC(=O)C(C)(O)C1(C)O)C23 (stereo not given), the inhibition was -0.84% (inactive). For CC(C)N(CC#CCC1(O)c2ccccc2-c2ccccc21)C(C)C, the inhibition was -15.7% (inactive). For COc1cc(-n2c(=S)[nH]c3ccc(C)cc3c2=O)c(Cl)cc1Cl, the inhibition was 30.3% (inactive). In the case of CC1C2Cn3c(nc4ccccc43)C1N(C)O2 (stereo not given), the inhibition was -2.57% (inactive). In the case of COC(=O)C1=C(c2ccc(F)cc2OCc2ccccc2)C[C@@H]2CC[C@H]1N2C(=O)NCc1ccc(C(C)(C)C)cc1, the inhibition was 14.9% (inactive). In the case of O=c1[nH]c2ccccc2n1C1CCN(C(c2ccnc3ccccc23)c2nnnn2Cc2ccccc2)CC1 (stereo not given), the inhibition was 60.1% (active). In the case of CC(=O)Nc1ccccc1C(=O)OCC(=O)c1cccc2ccccc12, the inhibition was -26.1% (inactive). With CCN1CCN(c2ccc([N+](=O)[O-])cc2C#N)CC1 the inhibition was 13.3% (inactive). In the case of CC1=C2C(=O)C3C(CC=C4CC(OC5OC(O)C(O)C(O)C5CO)CCC43C)C2CCC12OC1CC(C)CNC1C2C (stereo not given), the inhibition was -7.24% (inactive). In the case of COc1ccc(C(=O)CC2C(=O)N(C)C(=O)N(C)C2=O)cc1, the inhibition was 13.1% (inactive). In the case of COP(=O)(OC)C(NC(=O)c1ccc(C)cc1)C(Cl)(Cl)Cl (stereo not given), the inhibition was -13.6% (inactive).
